Measured values published in PubChem BioAssay AID602449 (Sanford-Burnham Center for Chemical Genomics, 2012).
About 5,000 (1.4%) of roughly 360,000 compounds were called active. This is one part of a sample in which actives are shown more often than they occur. Unmarked numbers belong to inactive results.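 Rule for the calls: active = inhibition of 50% or more, scaled per plate between neutral and stimulator controls; inactive = the rest.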

test: mitochondrial permeability transition pore inhibitors, primary screen, biochemical, isolated mouse mitochondria, absorbance (AID 602449); conditions: Ca2+ swelling absorbance, 30 min, at 10 µM, active compounds read high;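 note: 0% = DMSO wells given calcium and 100% = 1 mM EGTA wells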

| Compound | inhibition |
| --- | --- |
| CC1=C(C)CC(C(=O)NC(C)CCc2ccccc2)C(C(=O)O)C1 (configuration not stated) | -1.3% |
| Cc1cc(C)n2c(NCc3ccccc3)c(CC(C)C)nc2n1 | 0.4% |
| CCOC(=O)CNC(=O)/C=C/c1c(Cl)cccc1Cl | 0.6% |
| COC(=O)[C@@]12C[C@@H](CC(=O)NCc3cccc(C(F)(F)F)c3)C(=O)N(Cc3ccco3)C1=CCC(C)(C)C2 | -0.5% |
| O=S(=O)(NCC1OCCc2ccccc21)c1ccccc1 (configuration not stated) | 4.3% |
| O=C(CSc1ccc(-c2ccco2)nn1)NCc1ccc2c(c1)OCO2 | -0.3% |
| COc1ccc(-c2onc(C)c2-c2ccc3c(c2)OCCO3)c(O)c1 | 3.2% |
| CN/C(=C\[N+](=O)[O-])NCCSCc1csc(CN(C)C)n1 | -1.8% |
| Cc1ccc(Nc2nc(CSc3nnc(-c4ccncc4)n3-c3ccccc3C)cs2)cc1 | 2.2% |
| CCC(C)NC(=O)c1nn(C)c(=O)c2ccccc12 (configuration not stated) | -0.2% |
| C[C@@H](CN1CCC[C@H]1CN1C(N)=NC[C@@H]1Cc1ccccc1)N1C[C@@H](Cc2ccccc2)N(CCCC2CCCC2)C1=N | 73.7% (active) |
| COc1cccc(CNS(=O)(=O)c2ccc3c(c2)CC(C)N3C(=O)C2CCC2)c1 (configuration not stated) | 90.4% (active) |
| CCCC(C(=O)OCCN(CC)CC)(c1ccccc1)c1ccccc1 | 85.7% (active) |
| CCCCN1C(=O)C(=O)N(CC(=O)Nc2cccc(C(C)=O)c2)C1=O | 0.4% |
| CS(=O)(=O)c1ccccc1C(=O)Nc1ccc2sccc2c1 | -0.4% |
| Cc1ccc(CC(=O)Nc2ccc(OC(F)F)c(Cl)c2)cc1C | 60% (active) |
| COc1ccc(S(=O)(=O)N(C)CC(=O)N2CCCC2)cc1 | -2.1% |
| Clc1ccc(C2=CSC3=Nc4cccc5cccc(c45)N23)cc1 | 6.8% |
| COc1ccc(NC(=O)C(CC(C)C)NC(=O)C2CCC(C)CC2)cc1 (configuration not stated) | 0.1% |
| S=C(Nc1cccc(Br)c1)N1CCn2cccc2C1c1cccnc1 (configuration not stated) | 63.5% (active) |
| Cc1nnc(SC(C(=O)Nc2cc(Cl)cc(Cl)c2)c2ccccc2)[nH]c1=O (configuration not stated) | 86.4% (active) |
| COc1ccc(S(=O)(=O)NNC(=O)Nc2ccc(C)cc2)c(OC)c1 | -0.8% |
| O=C(NC1CCN(Cc2ccccc2)CC1)c1ccc(Oc2cc(Cl)cc(Cl)c2)o1 | 10.6% |

| Compound | inhibition |
| --- | --- |
| Cn1nccc1C(=O)NC1CCCc2c1cnn2-c1ccccc1F (configuration not stated) | 102% (active) |
| Cc1cc(Cl)c(S(=O)(=O)NCCC(=O)O)cc1OCC(N)=O | -1.7% |
| Fc1cc(F)c2nc(Nc3nc4c(F)cccc4s3)sc2c1 | 94.3% (active) |
| CC1CN(C(=S)Nc2ccc(S(N)(=O)=O)cc2)CC(C)O1 (configuration not stated) | -0.5% |
| CCN=c1sc(C(=O)Nc2ccccc2)c(C)n1CC | 4.6% |
| c1ccc2c(c1)CSc1sccc1C2=C1CCNCC1 | 94.3% (active) |
| COc1cc(OC)cc(/C(N)=N/O)c1 | 0.6% |
| CCN(CC)S(=O)(=O)c1ccc(N(C)Cc2ccc(C(F)(F)F)cc2)nc1 | 94% (active) |
| COc1ccc(S(=O)(=O)N[C@@H]2C=C[C@@H](CC(=O)N3CCc4ccccc4C3)O[C@@H]2CO)cc1 | 0.4% |
| CC(NC(=O)CN1CCN(Cc2ccc(Cl)cc2)C1=O)c1ccc2c(c1)OCCO2 (configuration not stated) | -2.1% |
| CCN1CCC2(CC1)N=C(c1ccc(F)cc1)C(=S)N2C(=O)c1ccc(C)cc1 | -2.8% |
| O=C(CSc1nc(C2CC2)nc2ccccc12)Nc1cccc(O)c1 | -0.4% |
| O=S(=O)(N1CCCCC1)N1CCNCC1 | 1.7% |
| O=S(=O)(Nc1ccccc1)c1ccc(NS(=O)(=O)c2cccs2)cc1 | -0.1% |
| Cc1ccc(C)c(NC(=S)NNC(=S)Nc2ccc(C(C)C)cc2)c1 | 93.7% (active) |
| CCC(C)NC(=O)CN(C1CCCCC1)S(C)(=O)=O (configuration not stated) | -1.2% |
| O=C(CCN1C(=O)/C(=C/c2cccs2)SC1=S)NNC(=O)c1cccc(O)c1 | 67.7% (active) |
| CN(C)CCCN1C(=O)CSC1c1ccc([N+](=O)[O-])cc1 (configuration not stated) | -0.2% |
| COc1cc(OC)c(C(=O)NNC(=O)c2ccccc2-n2cccc2)cc1OC | -0.2% |
| CC1(C)CC(=O)c2cc(OCC(=O)NCC3CCCO3)ccc2O1 (configuration not stated) | -1.4% |
| CC1CCC(N2CC(=O)N(Cc3ccc4c(c3)OCO4)C(c3ccc(F)cc3)C2=O)CC1 (configuration not stated) | -0.9% |
| Cc1nn(-c2ccccc2)c2c1c(C)c(CCC(=O)NCC1CCCO1)c(=O)n2C (configuration not stated) | 1.8% |
| S=C(Nc1cccc(Cl)c1)Nc1ccc2cn[nH]c2c1 | 55% (active) |

| Compound | inhibition |
| --- | --- |
| Cc1c(C(=O)OC(C)C)sc(NC(=O)c2cccnc2)c1C#N | 67.6% (active) |
| CC1CCN(c2ccc(-c3ccc(NC(=O)c4ccco4)cc3)nn2)CC1 | 0.3% |
| O=C(CC(O)(C(F)(F)F)C(F)(F)F)Nc1ccc(Cl)c(Cl)c1 | 84.6% (active) |
| COC(=O)[C@@]12C[C@@H](CC(=O)NCCCCc3ccccc3)C(=O)N(CCc3ccc(OC)c(OC)c3)C1=CCC(C)(C)C2 | -2.6% |
| COc1ccc(C)cc1-n1nnnc1SCC(=O)c1cc(C)n(Cc2ccco2)c1C | -2.3% |
| COc1ccc(CCNS(=O)(=O)c2cn(C)nc2C)cc1 | -0.3% |
| CN(CC(=O)Nc1ccc(OC(F)(F)F)cc1)C(=O)C1CCC1 | -0.8% |
| CCOC(=O)c1ccc(NC(=O)CCn2c(=O)oc3ccccc32)cc1 | 0.1% |
| CC(=O)N(CC1CCCO1)C1(C(=O)NC2CCCC2)CCCCC1 (configuration not stated) | 1.8% |
| Cc1ccc(-c2nc(COC(=O)c3c(C)noc3C)cs2)cc1 | 88.5% (active) |
| O=C(Cc1ccccc1)N1CCN(S(=O)(=O)c2ccc([N+](=O)[O-])cc2)CC1 | -3.8% |
| O=C(CCN1C(=O)COc2ccccc21)NCCCN1CCN(c2ccc(F)cc2)CC1 | -0.5% |
| Cc1ccc(N(Cc2ccccc2O)C(=O)c2ccccc2F)cc1 | 0.4% |
| CCC(=O)N1CCc2cc(S(=O)(=O)CCC(=O)N3CCN(c4ccccc4F)CC3)ccc21 | 0.5% |
| Cc1ccc(Nc2c3c(nc4ccccc24)CCC3)cc1 | 79.8% (active) |
| CC1=CC(=C(C#N)c2nc3ccccc3s2)C=C(C)N1c1ccc(F)cc1F | 1.2% |
| Cc1cc(C=O)c(C)n1-c1ccc(NC2CCCCC2)c([N+](=O)[O-])c1 | 80.6% (active) |
| COc1ccc(CNc2ncnc3ccccc23)cc1 | 70.5% (active) |
| COCCN(C(=O)CCC(=O)Nc1nccs1)C(C(=O)NC(C)(C)C)c1ccc(Cl)cc1 (configuration not stated) | 0.1% |
| Cc1cccc(NC(=O)NC2(C)CCS(=O)(=O)C2)c1 (configuration not stated) | -3.1% |
| Cc1ccc(-n2cc(CN(C)Cc3nccn3C)c(-c3cccc(C)c3)n2)cc1 | 0.5% |
| O=C(CCCN1C(=O)C2C3C=CC(C3)C2C1=O)N1CCN(c2ccccc2)CC1 (configuration not stated) | -1.6% |
| CCCN(CCC)c1c([N+](=O)[O-])c(=O)oc2ccccc12 | -6.7% |

| Compound | inhibition |
| --- | --- |
| Cc1ccc(NC(=O)c2cccc(S(=O)(=O)N3CCCc4ccccc43)c2)nc1 | -1.2% |
| CC[C@@H](C)[C@@H]1CN([C@@H](C)CN2CCC[C@H]2CN2C(N)=NC[C@H]2C(C)C)C(=N)N1CCc1ccc(Cl)c(Cl)c1 | -0.6% |
| COCCNc1nc(NCc2ccc(NC(C)=O)cc2)c2sccc2n1 | -1.4% |
| O=C(CCN1CCc2ccccc2C(O)(c2ccccc2)C1)c1ccc2c(c1)OCCO2 (configuration not stated) | 2.6% |
| O=C(COc1ccccc1F)NNC(=O)c1cc(Br)ccc1Cl | -1.8% |
| COc1ccc(NC(=S)Nc2ccc(S(N)(=O)=O)cc2)c(C)c1 | -2.1% |
| O=c1c2ccccc2nc2n1C(CSCc1cccc(C(F)(F)F)c1)CS2 (configuration not stated) | 54% (active) |
| CC(Nc1ccc([N+](=O)[O-])cc1[N+](=O)[O-])c1ccccc1 (configuration not stated) | 1% |
| COc1ccccc1C(=O)Nc1ccc(Nc2ccccc2)cc1 | 0.9% |
| c1ccc(CSCCc2ccncc2)cc1 | 4% |
| CCCc1nn(C)c2c(=O)[nH]c(-c3cc(S(N)(=O)=O)ccc3OCC)nc12 | -0.3% |
| COc1cc(OC)cc(-c2c(-c3cccs3)c3cc(-c4ccc(OC)nc4)ccc3n2C)c1 | -0.4% |
| Cc1c[n+]([O-])ccc1[N+](=O)[O-] | -0.3% |
| COc1ccc(C)cc1NC(=S)Nc1ccccc1SC | 0.6% |
| CCn1c(CNC(=O)c2cc(OC)c(OC)c(OC)c2)cc2cc(C)ccc21 | 68.8% (active) |
| O=C1CSc2ccc(S(=O)(=O)NCc3ccccc3)cc2N1 | -1.3% |
| Nc1[nH]c(C(=O)c2ccccc2)c(-c2ccc(Br)cc2)c1C(=O)NC1CC1 | 0.8% |
| CN[C@H](C(=O)NC[C@H]1O[C@@H](n2cnc3c(N)ncnc32)[C@H](O)[C@@H]1O)[C@@H](C)OCc1ccccc1 | -0.1% |
| COc1cc(N2CCCC2)c(OC)cc1/C=C(/C#N)c1cccc(Br)c1 | 1.4% |
| CCCC1CC(C)(C(=O)Cn2[nH]c(=O)ccc2=O)OC1=O (configuration not stated) | -1.2% |
| CCNC(=O)c1sccc1-n1cccc1 | -0.7% |
| COc1ccccc1CNC(=O)CCCNS(=O)(=O)c1cccc2nsnc12 | -0.6% |
| CCOC(=O)c1c(NC(=O)COC(=O)c2ccc(S(=O)(=O)C(F)F)cc2)sc(C(=O)N(C)C)c1C | -0.1% |
